Results reported in PubChem BioAssay (NCI).
Several values for one entry are separate records, joined by “and”; a condition that tells them apart may be missing. Equal entries are not always repeated. Compounds without any hit were thinned out: in the full panel of roughly 83,000, 20% have a hit.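 96-well plates, one dose, 48 hours. Percent growth reported; active if below 10.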 Activity calls are given as the source filed them.

How the values were obtained:
Assay in all cases: NCI-60 one-dose screen, 48 h (100 = growth as untreated, 0 = no growth, -100 = all killed)
Conditions in all cases: 10 µM unless noted
NCI-H23 lung = system: NCI-H23 lung
NCI-H226 lung = system: NCI-H226 lung
NCI-H322M lung = system: NCI-H322M lung
HOP-62 NSCLC = system: HOP-62 NSCLC
NCI-H460 lung = system: NCI-H460 lung
HOP-92 NSCLC = system: HOP-92 NSCLC
NCI-H522 lung = system: NCI-H522 lung
A549/ATCC NSCLC = system: A549/ATCC NSCLC
786-0 renal = system: 786-0 renal
COLO 205 colon = system: COLO 205 colon
DU-145 prostate = system: DU-145 prostate
K-562 leukemia = system: K-562 leukemia
MALME-3M melanoma = system: MALME-3M melanoma
MDA-MB-231 breast = system: MDA-MB-231 breast
RXF 393 renal = system: RXF 393 renal
SF-268 CNS = system: SF-268 CNS
SF-295 CNS = system: SF-295 CNS
SF-539 CNS = system: SF-539 CNS
UACC-257 melanoma = system: UACC-257 melanoma
M14 melanoma = system: M14 melanoma

| SMILES | growth (NCI-H23 lung) | growth (NCI-H226 lung) | growth (NCI-H322M lung) | growth (HOP-62 NSCLC) | growth (NCI-H460 lung) | growth (HOP-92 NSCLC) | growth (NCI-H522 lung) | growth (A549/ATCC NSCLC) | growth (786-0 renal) | growth (COLO 205 colon) | growth (DU-145 prostate) | growth (K-562 leukemia) | growth (MALME-3M melanoma) | growth (MDA-MB-231 breast) | growth (RXF 393 renal) | growth (SF-268 CNS) | growth (SF-295 CNS) | growth (SF-539 CNS) | growth (UACC-257 melanoma) | growth (M14 melanoma) |
| --- | --- | --- | --- | --- | --- | --- | --- | --- | --- | --- | --- | --- | --- | --- | --- | --- | --- | --- | --- | --- |
| CCC(O)c1ccccc1 (stereo not given) | 112% (inactive) and 113% (inactive) | 96.1% (inactive) and 109% (inactive) | 114% (inactive) and 105% (inactive) | 87.2% (inactive) and 109% (inactive) | 106% (inactive) and 104% (inactive) | 117% (inactive) and 91.6% (inactive) | 101% (inactive) and 86.4% (inactive) | 104% (inactive) and 99.4% (inactive) | 94.6% (inactive) and 106% (inactive) | 128% (inactive) and 111% (inactive) | 120% (inactive) and 118% (inactive) | 96.8% (inactive) and 104% (inactive) | 114% (inactive) and 111% (inactive) | 95.9% (inactive) and 112% (inactive) | 8.94% (active) and 98.9% (inactive) | 113% (inactive) | 95% (inactive) and 115% (inactive) | 89.2% (inactive) and 105% (inactive) | 135% (inactive) and 85.4% (inactive) | 100% (inactive) |
| COc1cc2c(Nc3ccc(Cl)c(Cl)c3F)ncnc2cc1OCC1C[C@@H]2CN(C)C[C@@H]2C1 (stereo not given in full) | -82.2% (active) and 40% (inactive) | -65.1% (active) and 46% (inactive) | -96.4% (active) and 21.5% (inactive) | -87.2% (active) and 16.6% (inactive) | -79.4% (active) and 21.6% (inactive) | -84.5% (active) and 16.3% (inactive) | -80.7% (active) and -36.8% (active) | -92.8% (active) and 15.8% (inactive) | -91.9% (active) and -22.5% (active) | -84.6% (active) and -25.1% (active) | -83.6% (active) and 25.4% (inactive) | -39.5% (active) and -0.692% (active) | -93.5% (active) and -34.7% (active) | -87.5% (active) and -9.5% (active) | -95.2% (active) and -65.2% (active) | -70.2% (active) and 24% (inactive) | -93.6% (active) and -55.7% (active) | -93.9% (active) and 17.5% (inactive) | -87.8% (active) and -64% (active) | -71.1% (active) and -62.8% (active) |
| S=C1SCN(Cc2ccccc2)CN1Cc1ccccc1 | 81.2% (inactive) | 88.8% (inactive) | 94.5% (inactive) | 100% (inactive) | 95.5% (inactive) | 37.3% (inactive) | 21.5% (inactive) | 93.7% (inactive) | 49.8% (inactive) | 78.1% (inactive) | 41.8% (inactive) | 46.4% (inactive) | 92.1% (inactive) | 85% (inactive) | 87.1% (inactive) | 73.5% (inactive) | 100% (inactive) | 91.4% (inactive) | 95.2% (inactive) | 82.3% (inactive) |
| CC(CN=Cc1ccccc1O)N=Cc1ccccc1O (stereo not given) | 101% (inactive) and 102% (inactive) | 92.6% (inactive) and 91.4% (inactive) | 79.2% (inactive) and 113% (inactive) | 98.9% (inactive) and 104% (inactive) | 107% (inactive) and 100% (inactive) | 85.4% (inactive) | 75.7% (inactive) and 106% (inactive) | 107% (inactive) and 117% (inactive) | 104% (inactive) and 109% (inactive) | 98.5% (inactive) | 121% (inactive) and 105% (inactive) | 78.7% (inactive) and 88.2% (inactive) | 124% (inactive) and 110% (inactive) | 111% (inactive) and 104% (inactive) | 102% (inactive) and 91% (inactive) | 108% (inactive) and 91% (inactive) | 112% (inactive) | 94.9% (inactive) and 87.9% (inactive) | 87.7% (inactive) and 121% (inactive) | 106% (inactive) and 102% (inactive) |
| Oc1c(Cl)cc(Cl)cc1Sc1cc(Cl)cc(Cl)c1O | 11.4% (inactive) and 6.4% (active) and 76% (inactive) | 94.5% (inactive) and 48.1% (inactive) and 88.3% (inactive) | 25.6% (inactive) and 33.1% (inactive) and 87.1% (inactive) | 85.8% (inactive) and 61.6% (inactive) | 7.66% (active) and 11.8% (inactive) and 62.3% (inactive) | -12.5% (active) and -28.3% (active) and 32.7% (inactive) | 2.94% (active) and -18.8% (active) and 48.9% (inactive) | 62.5% (inactive) and 8.2% (active) and 88.4% (inactive) | 47.7% (inactive) and 104% (inactive) | 118% (inactive) and 87.9% (inactive) and 110% (inactive) | 75.6% (inactive) and 29.3% (inactive) and 94.6% (inactive) | 18% (inactive) and 8.54% (active) and 41% (inactive) | 10.7% (inactive) and 11.3% (inactive) and 82.2% (inactive) | 84.2% (inactive) and -21.8% (active) and 79.6% (inactive) | 91.3% (inactive) and 16.1% (inactive) and 87.9% (inactive) | 33.2% (inactive) and 21.9% (inactive) and 72.1% (inactive) | 18.6% (inactive) and 15.7% (inactive) and 75.4% (inactive) | 25.8% (inactive) and 93.6% (inactive) | 56% (inactive) and -16.2% (active) and 77.3% (inactive) | 69.1% (inactive) and 35% (inactive) and 105% (inactive) |
| CC(=O)Nc1cccc2c1CCCC2 | 98% (inactive) and 96.3% (inactive) | 98.9% (inactive) and 98.7% (inactive) | 113% (inactive) and 98% (inactive) | 91.8% (inactive) and 84% (inactive) | 101% (inactive) and 111% (inactive) | 96.5% (inactive) and 80.8% (inactive) | 68.7% (inactive) and 75.3% (inactive) | 63.6% (inactive) and 88.1% (inactive) | 95.8% (inactive) and 96.6% (inactive) | 109% (inactive) and 101% (inactive) | 107% (inactive) and 101% (inactive) | 109% (inactive) and 110% (inactive) | 103% (inactive) and 95.5% (inactive) | 115% (inactive) and 110% (inactive) | 101% (inactive) | 95.6% (inactive) and 103% (inactive) | 94.9% (inactive) and 100% (inactive) | 107% (inactive) and 97.8% (inactive) | 67.1% (inactive) and 102% (inactive) | 94.5% (inactive) and 101% (inactive) |
| CN(C)CCCNC1=C(Cl)C(=O)c2ccccc2C1=O | -41.4% (active) and -79.2% (active) | 102% (inactive) and 97.7% (inactive) | 92.4% (inactive) and 98.7% (inactive) | 78.8% (inactive) and 85.1% (inactive) | 78.9% (inactive) and 83.8% (inactive) | 108% (inactive) and 107% (inactive) | 80.4% (inactive) and -30.3% (active) | 94.3% (inactive) and 85.1% (inactive) | 99.5% (inactive) and 79.4% (inactive) | -73.7% (active) and -85.8% (active) | 75.2% (inactive) and 31.7% (inactive) | -46.7% (active) and -23.9% (active) | -82.7% (active) and -88.9% (active) | 69.6% (inactive) and 41.9% (inactive) | 122% (inactive) and 2.27% (active) | 102% (inactive) and 75% (inactive) | 87% (inactive) and 72.2% (inactive) | 102% (inactive) and 101% (inactive) | 28.4% (inactive) and -96.6% (active) | -87% (active) and -99.1% (active) |
